# This excerpt belongs to a sample that is enriched for hits.
# KDM5B inh: KDM5B demethylase inhibition. Q9UGL1. KDM5B demethylase, FDH-coupled NADH fluorescence (FDH is formaldehyde dehydrogenase). Potency, µM (doses to about 57.7 µM), usual class: inhibitors. 220,000 tested, 2.6% active. AID 1347165; active = well fitted inhibition curve with a large enough effect; also: 0% is about no effect; nearly all actives have a fitted effect of over 70% in size
# Target sequence (Q9UGL1 whole entry, looked up): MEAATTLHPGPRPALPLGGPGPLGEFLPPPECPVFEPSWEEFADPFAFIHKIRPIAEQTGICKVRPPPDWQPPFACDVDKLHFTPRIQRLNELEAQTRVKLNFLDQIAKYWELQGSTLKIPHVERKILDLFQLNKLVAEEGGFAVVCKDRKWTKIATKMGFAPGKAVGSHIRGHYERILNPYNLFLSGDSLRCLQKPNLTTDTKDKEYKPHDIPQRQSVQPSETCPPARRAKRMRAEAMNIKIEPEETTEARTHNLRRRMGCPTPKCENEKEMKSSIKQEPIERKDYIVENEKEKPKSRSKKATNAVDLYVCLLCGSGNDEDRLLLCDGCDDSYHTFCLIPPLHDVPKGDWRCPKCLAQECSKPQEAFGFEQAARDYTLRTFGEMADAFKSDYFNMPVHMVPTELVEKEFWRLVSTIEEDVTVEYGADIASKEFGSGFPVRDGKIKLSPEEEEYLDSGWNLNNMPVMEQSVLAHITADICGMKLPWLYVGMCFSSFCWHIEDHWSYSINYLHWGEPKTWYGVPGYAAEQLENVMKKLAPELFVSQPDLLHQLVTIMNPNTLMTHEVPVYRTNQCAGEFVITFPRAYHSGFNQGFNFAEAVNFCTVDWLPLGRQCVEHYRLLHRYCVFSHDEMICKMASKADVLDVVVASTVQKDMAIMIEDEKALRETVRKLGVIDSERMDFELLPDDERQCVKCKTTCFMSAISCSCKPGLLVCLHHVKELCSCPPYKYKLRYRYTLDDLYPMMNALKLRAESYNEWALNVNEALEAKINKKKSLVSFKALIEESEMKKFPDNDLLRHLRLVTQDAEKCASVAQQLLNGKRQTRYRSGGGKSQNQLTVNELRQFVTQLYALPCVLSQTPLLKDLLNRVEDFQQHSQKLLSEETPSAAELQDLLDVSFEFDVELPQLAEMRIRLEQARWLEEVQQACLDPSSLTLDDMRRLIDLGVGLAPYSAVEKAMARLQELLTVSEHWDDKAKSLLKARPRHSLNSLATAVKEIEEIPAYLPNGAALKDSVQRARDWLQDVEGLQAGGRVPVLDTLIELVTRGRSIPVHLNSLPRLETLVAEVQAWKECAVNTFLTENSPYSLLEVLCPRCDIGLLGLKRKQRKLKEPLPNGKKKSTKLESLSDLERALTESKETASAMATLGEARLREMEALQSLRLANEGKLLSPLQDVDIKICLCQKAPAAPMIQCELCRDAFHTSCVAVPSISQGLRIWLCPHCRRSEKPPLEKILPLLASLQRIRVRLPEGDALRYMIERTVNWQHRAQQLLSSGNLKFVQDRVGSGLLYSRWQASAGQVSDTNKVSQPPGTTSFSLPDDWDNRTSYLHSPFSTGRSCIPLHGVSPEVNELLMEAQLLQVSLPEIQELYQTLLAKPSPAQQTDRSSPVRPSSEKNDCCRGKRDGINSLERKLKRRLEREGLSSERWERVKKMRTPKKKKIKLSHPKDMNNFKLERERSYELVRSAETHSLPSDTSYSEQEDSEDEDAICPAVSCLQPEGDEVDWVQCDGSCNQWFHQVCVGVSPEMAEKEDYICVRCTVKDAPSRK
#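 Coupled FDH/NAD⁺ fluorescence readout. KDM5BΔAP 200 nM final; compound titration, 10 min RT preincubation; substrate mix 12.5 µM H3K4me3, 25 µM 2-OG, 50 µM Fe(II), 100 µM ascorbate, 0.25 mM NAD⁺, 0.25 U/mL FDH; ΔRFU over 30 min.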
# The depositor's hits bear a star; i = inactive. Potency is read from the fitted curve at half-maximal effect.
SMILES,KDM5B inh
CC(C)NC(=O)Cn1ccn2nc(-c3ccccc3)c(CO)c2c1=O,i
COc1cccc(-c2nc(CS(=O)(=O)CC(=O)Nc3ccc(F)cc3F)c(C)o2)c1,i
CC(=O)N1CCC(NC[C@H]2Cn3c(-c4ccccc4)cnc3CO2)CC1,i
CN(Cc1cccnc1)c1nc2c(c(=O)[nH]1)CCN(Cc1ccc(F)c(F)c1)CC2,i
O=C(c1cccc2[nH]ccc12)N1CC(Oc2ccc(-c3nc(-c4ccccc4)no3)cc2)C1,11µM*
COc1ccc(C(=O)NCC(c2ccc(N(C)C)cc2)N2CCOCC2)cc1 (stereo not given),i
C=CCO[C@@H]1C[C@H]2C(=O)Nc3ccc(-c4ccc(OC)cc4)cc3C(=O)N2C1,35µM*
CCO[C@H]1CN(Cc2cnc(SCc3ccccc3)nc2)C[C@@H]1O,i
COc1ccc(CNC(=O)CCS(=O)(=O)c2cc3c4c(c2)CCN4C(=O)CC3)cc1,i
COc1ccc(NC(=O)CN(C)S(=O)(=O)c2ccc3nc(C)sc3c2)cc1Cl,i
COC(=O)[C@@H]1Cc2ncn(Cc3ccc(Cl)cc3)c2CN1CCCc1ccccc1,35µM*
CC(C)(C)NC(=O)c1cnn(-c2ccccc2)c1C1CCN(C(=O)OC(C)(C)C)CC1,i
O=C(CC1C(=O)NCCN1Cc1ccc(-c2ccccc2)cc1)NC(CO)CO (stereo not given),20µM*
Cc1ccc(Cn2cc(S(=O)(=O)c3ccc(Cl)cc3)c(=O)c3cc4c(cc32)OCO4)cc1,i
COc1ccc2[nH]c(C(=O)N3C[C@@H](CO)[C@H](c4ccncc4)C3)cc2c1,32µM*
CC(C)(C)OC(=O)N1CCC(CNC(=O)c2ccc(F)cc2F)CC1,i
N#CC1CCN(C(=O)c2nc(-c3cccc(C(F)(F)F)c3)c3cnccn23)CC1,25µM*
C#CCNC(=O)c1nc2sccn2c1Br,i
CS(=O)(=O)N(CC(=O)Nc1cc(Cl)cc(Cl)c1)Cc1ccccc1,i
O=C(NC1CCOC2(CCOCC2)C1)c1ccc(Cl)s1 (stereo not given),i
O=c1cc(N2CCOCC2)oc2c(-c3cccc(F)c3)nccc12,40µM*
COC(=O)c1ccc(NC(=O)C2CCN(C(=O)c3ccc(F)cc3)CC2)cc1,i
C=CCNC(=O)c1ccc(-c2nnc3ccc(NC(=O)C4CCC4)cn23)cc1,22µM*
CC(Nc1nc2c(c(=O)[nH]c(=O)n2C)n1Cc1ccccc1Cl)c1ccccc1 (stereo not given),i
CCc1c(C)sc(NC(=O)c2ccc(Cl)s2)c1C#N,i
SMILES,KDM5B inh
COc1ccc(CC(=O)Nc2cccc(-c3ccc4nnc(C)n4n3)c2)cc1,i
COc1cccc(NC(=O)O[C@@H]2CO[C@H]3[C@@H]2OC[C@@H]3Nc2nccc(-c3ccccc3)n2)c1,i
COc1cc(-c2cccs2)cc2c1OCCN(C(=O)C(C)Cn1cncn1)C2 (stereo not given),i
Fc1cc(Nc2cnc3ccc(-n4ccnc4)nn23)cc(N2CCOCC2)c1,i
O=C(c1ccc(F)c(F)c1)N1CCC(CN2CCOCC2)CC1,i
O=C(O)CSc1cc(F)ccc1F,i
COc1c2occc2c(OC)c2c(=O)cc(C(F)(F)C(F)F)oc12,i
O=C(Nc1ccccc1)N1CCC(Oc2ccccc2-c2nc(-c3ccccc3)no2)C1 (stereo not given),32µM*
c1ccc2c(c1)CC(c1n[nH]c(C3CCOCC3)n1)CO2 (stereo not given),i
Cc1ccc2[nH]c(C(=O)N3CCC(=O)N(CC4CC4)C(C(C)C)C3)c(C)c2c1 (stereo not given),i
Cn1cc(C(=O)N2CCC3(CC2)CC(=O)N(CCCc2ccccc2)C3)cn1,i
COc1ccc(-c2ccnc3nc(-c4cccs4)nn23)c(F)c1,14µM*
CN(C)c1cccc(C(=O)N2CCNc3cnc(Nc4ccc(N5CCOCC5)cc4)nc3C2)c1,i
Cc1ccc2oc(C(=O)Nc3nonc3-c3ccc4c(c3)CCCC4)cc(=O)c2c1,i
CC(=O)Nc1cccc(-c2ccc3ncn(-c4cccnc4)c(=O)c3n2)c1,i
Cc1ccc2c(CN3CCN(C(=O)c4c(F)cccc4F)CC3)cc(=O)oc2c1,i
Cc1cccc(CC2(NC(=O)C3CC(=O)N(C4CCCC4)C3)CC2)c1 (stereo not given),i
CCc1ncc(-c2c(-c3ccccc3)ncn2CCNc2cccnc2)cn1,i
CCn1cc(CN2CCSCC2)ccc1=O,i
CC(C)(CC(=O)O)CC(=O)N1CCN2C(=O)c3cc(-c4ccc(Cl)cc4)ccc3NC(=O)[C@@H]2C1,i
CC(C)NC(=O)c1ccc(Cn2ccn3nc4c(c3c2=O)CCCC4)cc1,i
COc1ccccc1-c1cc(NC(=O)C(C)OCC2CC2)n[nH]1 (stereo not given),i
CCNc1nccc(N2CCC(CC(=O)NCc3ccc(OC)c(OC)c3)CC2)n1,i
O=C(Cc1ccccc1)N1CCC2(CC1)CN(c1ncccn1)CC2CO (stereo not given),22µM*
CN1C(=O)CCCCC1C(=O)N1CCc2ccccc21 (stereo not given),i
SMILES,KDM5B inh
CC(C)(O)CNC(=O)Nc1ccc(Cl)c(Cl)c1,i
O=c1ncn(CC2CC2)c2ccc(-c3ccoc3)nc12,32µM*
O=C(NCCN1CCOCC1)C(=O)NCC1OCCN1S(=O)(=O)c1ccc(F)cc1 (stereo not given),i
COc1cc(-c2onc(C)c2C(=O)NCCC(c2ccccc2)c2ccccc2)cc(OC)c1OC,28µM*
COc1ccc(OC)c(NC(=O)Nc2cc(-c3nc4ccccc4o3)ccc2OC)c1,i
Cc1noc(C)c1[S+](=O)([O-])N1CCCC2(CC(c3ccccn3)=NO2)C1 (stereo not given),i
COc1ccccc1-c1ccc2ncc(Nc3ccc(CN4CCN(C)CC4)cc3)n2n1,i
O=C(Nc1cccc(C(F)(F)F)c1)N[C@H]1[C@H](O)[C@@H](Oc2ccccc2)[C@@H]2OC[C@H]1O2,i
Cc1ccc(CNC(=O)CC2CCCCN(C)C2=O)cc1 (stereo not given),i
C=C(Br)CNC(=O)Nc1cccc(COC)c1,i
CCn1nc(C(=O)NCc2ccc(OC)cc2)c2ccccc2c1=O,i
Cc1ccc(C#N)c(NCc2cccnc2Oc2cccc(C(F)(F)F)c2)n1,25µM*
O=C(NCCN1CCCC1)c1nnn2cc(-c3ccccc3)[nH]c(=O)c12,2.5µM*
COc1ccc(-c2noc(CNC(=O)c3cnn(C(C)C)c3)n2)cc1OC,i
CN(C)C[C@@H]1CN(S(C)(=O)=O)C[C@H]1NC(=O)c1cc2ccccc2[nH]1,32µM*
COCc1nc2nccc(-c3ccc(OC)cc3F)n2n1,28µM*
COc1ccc(S(=O)(=O)Oc2ccc3c(c2)O/C(=C\c2cc(OC)c(OC)cc2OC)C3=O)cc1,i
CCOc1ccc2c(n1)CCN(C(=O)Cc1ccc(F)cc1)C2,i
C[S+](=O)([O-])Nc1cccc(Nc2cnc3ccc(-c4ccc(F)cc4)nn23)c1,i
CC(C)(C)c1ccccc1NC(=O)CCc1c[nH]c2ccccc12,i
O=C(NCc1nnc2n1C(C(=O)O)CC2)c1ccc2c(c1)OC(F)(F)O2 (stereo not given),25µM*
Cn1cc(-c2cc(=O)c3ccnc(NC4CCOCC4)c3o2)cn1,i
c1ccc(-c2n[nH]c(-c3ccccn3)n2)nc1,i
O=C(NCCc1ccccn1)c1cccc(F)c1,i
CC(CNC(=O)CN1C(=O)NC2(CCOc3ccccc32)C1=O)c1ccccc1 (stereo not given),i

# Bioassay records from PubChem BioAssay.
